Experiment [1] is described as follows: qHTS assay to identify small molecule antagonists of the thyroid receptor (TR) signaling pathway - cell viability counter screen (AID 743064). Further: nearly all actives have a fitted effect of over 50% in size. Further: potency means the concentration at half of the fitted maximal effect. In outline:
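Plate GH3.TRE-Luc cells; incubate 4 h at 37 °C; add compound, then T3 to 1 nM final; incubate 23.5 h; add CellTiter-Fluor; incubate 30 min at 37 °C, 5% CO2; read fluorescence.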
Background: Quantitative high-throughput screening tests each substance at several concentrations.

Experiment [2] can be described thus: qHTS assay to identify small molecule antagonists of the thyroid receptor (TR) signaling pathway (AID 743065). Further: nearly all actives have a fitted effect of over 55% in size. Further: potency means the concentration at half of the fitted maximal effect. A digest of the protocol:
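GH3.TRE-Luc rat pituitary cells (two TREs driving luciferase) were dosed with compound, then stimulated with 1 nM T3 (final) for 23.5 h at 37 C. ONE-Glo luminescence was the read-out, with CellTiter-Fluor fluorescence as the cytotoxicity counter-screen.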

Experiment [3] deals with thyroid hormone receptor (rat, GH3 cells). The experiment is described as follows: qHTS assay to identify small molecule agonists of the thyroid receptor (TR) signaling pathway (AID 743066; calls by dose curve).
In experiment [4] the target is Estrogen receptor (Homo sapiens) (UniProt P03372). The experiment can be described thus: qHTS assay to identify small molecule antagonists of the estrogen receptor alpha (ER-alpha) signaling pathway (AID 743069; active means well fitted curve in the direction sought with a large enough effect in the signal ratio in the repeat runs, not every such curve was filed as active; the % refers to the signal ratio). In outline: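 In this cell-based reporter format, GripTite HEK293 cells harbouring ER-alpha-UAS-bla were grown overnight with 2% charcoal-stripped FBS, dosed with DMSO-dissolved compounds, then challenged with 17beta-estradiol. After 18 hr at 37C, beta-lactamase activity was detected by FRET fluorescence.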

A short description of experiment [5]: qHTS assay to identify small molecule antagonists of the estrogen receptor alpha (ER-alpha) signaling pathway - cell viability counter screen (AID 743074; calls by dose curve; further: nearly all actives have a fitted effect of over 45% in size).
The target in experiment [6] is Estrogen receptor (Homo sapiens) (UniProt P03372). The experiment can be described thus: qHTS assay to identify small molecule agonists of the estrogen receptor alpha (ER-alpha) signaling pathway (AID 743075; calls by dose curve).
The target is the same in experiment [7]. The experiment is described as follows: qHTS assay to identify small molecule agonists of the estrogen receptor alpha (ER-alpha) signaling pathway using the BG1 cell line (AID 743079). Further: nearly all actives have a fitted effect of over 20% in size. Further: potency means the concentration at half of the fitted maximal effect.
The nature of experiment [8]: qHTS assay to identify small molecule antagonists of the estrogen receptor alpha (ER-alpha) signaling pathway using the BG1 cell line (AID 743080; calls by dose curve;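 further: BG1 cells stimulated with 17beta-estradiol alongside compound; series mostly up to about 70 µM; nearly all actives have a fitted effect of over 25% in size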). A digest of the protocol: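 Quantitative HTS on the Tox21 10K library: BG1 cells with endogenous ER-alpha and ERE-luciferase reporter, 17beta-estradiol stimulation, 21.5 h compound exposure, luminescence endpoint with parallel fluorescence cytotoxicity counter-read.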

The nature of experiment [9]: qHTS assay to identify small molecule antagonists of the estrogen receptor alpha (ER-alpha) signaling pathway using the BG1 cell line - cell viability counter screen (AID 743081).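 Further: compound given together with 17beta-estradiol as the ER stimulus; series mostly up to about 70 µM; nearly all actives have a fitted effect of over 45% in size.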
Experiment [10] addresses Aromatase (Homo sapiens) (UniProt P11511). The experiment is described as follows: qHTS assay to identify aromatase inhibitors (AID 743083). Further: series mostly up to about 70 µM; nearly all actives have a fitted effect of over 55% in size.
A short description of experiment [11]: qHTS assay to identify aromatase inhibitors - cell viability counter screen (AID 743084).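 Further: cells stimulated with testosterone during compound exposure; nearly all actives have a fitted effect of over 55% in size.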
For experiment [12], the target named is Aryl hydrocarbon receptor (Homo sapiens) (UniProt P35869). The experiment can be described thus: qHTS assay to identify small molecule that activate the aryl hydrocarbon receptor (AhR) signaling pathway (AID 743085).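 Further: HG2L7.5c1 human HepG2 liver cells with stably integrated DRE-driven firefly reporter; series mostly up to about 70 µM; nearly all actives have a fitted effect of over 15% in size.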 A digest of the protocol: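 Steps: seed HepG2-AhR-luc cells; allow 5 h at 37C; pin-transfer test compound or vehicle; incubate 24 h at 37C; add viability dye (30 min, 37C) and read fluorescence; add luciferase substrate (30 min, RT) and read luminescence.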

The nature of experiment [13]: qHTS assay to identify small molecule that activate the aryl hydrocarbon receptor (AhR) signaling pathway - cell viability counter screen (AID 743086).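 Further: HepG2 liver cells carrying the AhR DRE luciferase reporter; series mostly up to about 70 µM; nearly all actives have a fitted effect of over 45% in size.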 A digest of the protocol: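 HepG2-AhR-luc (HG2L7.5c1) cells, 4000/well, treated 24 h at 37 C with compound; viability measured as CellTiter-Fluor fluorescence after 30 min in the same wells as the luciferase read.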

Experiment [14] is described as follows: qHTS assay to identify small molecule antagonists of the peroxisome proliferator-activated receptor gamma (PPARg) signaling pathway - cell viability counter screen (AID 743194). Further: nearly all actives have a fitted effect of over 55% in size. A digest of the protocol: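 Cytotoxicity counter screen in PPARg-bla HEK293H cells, same wells as reporter assay. Compounds plus 50 nM rosiglitazone (final) for 17 h at 37 C, then viability read by CellTiter-Glo luminescence.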

Experiment [15] in a line: qHTS assay for small molecule agonists of the antioxidant response element (ARE) signaling pathway - cell viability counter screen (AID 743203; calls by dose curve; further: nearly all actives have a fitted effect of over 55% in size). A digest of the protocol:
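Viability counter screen: CellTiter-Glo luminescence, read after 30 min at room temperature, in ARE-bla HepG2 wells. Compound exposure lasted 16 h at 37C/5% CO2, following a 5 h pre-incubation of the cells after plating.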

The nature of experiment [16]: qHTS assay for small molecule activators of the heat shock response signaling pathway - cell viability counter screen (AID 743209). Further: nearly all actives have a fitted effect of over 50% in size. A digest of the protocol:
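Cytotoxicity counter screen run in the same wells as the heat-shock bla reporter assay: HeLa HSE-bla cells, 5 h compound exposure at 37 C, viability read by CellTiter-Glo luminescence.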

The nature of experiment [17]: qHTS assay for small molecule activators of the heat shock response signaling pathway (AID 743210; active means well fitted activation curve with a large enough effect in the signal ratio in the repeat runs, with a control signal flat, not every such curve was filed as active; the % refers to the signal ratio;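 further: HeLa cells with beta-lactamase reporter driven by heat shock elements; series mostly up to about 63 µM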). In outline: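 Following overnight attachment, HSE-bla HeLa cells received test compounds for 5 h at 37 C; beta-lactamase activity was then detected via FRET substrate fluorescence.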
Experiment [18] deals with Peroxisome proliferator-activated receptor gamma (Homo sapiens) (UniProt P37231). The experiment can be described thus: qHTS assay to identify small molecule agonists of the peroxisome proliferator-activated receptor gamma (PPARg) signaling pathway (AID 743094; active means well fitted activation curve with a large enough effect in the signal ratio in the repeat runs, not every such curve was filed as active; the % refers to the signal ratio). A digest of the protocol:
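Agonist activity was taken from a beta-lactamase reporter (FRET substrate, 1 h at room temperature) in HEK293H cells carrying a PPARg UAS-bla construct. Compounds in DMSO were incubated 17 h at 37C after a 5 h cell pre-incubation.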

The target is the same in experiment [19]. The experiment can be described thus: qHTS assay to identify small molecule antagonists of the peroxisome proliferator-activated receptor gamma (PPARg) signaling pathway (AID 743191; calls by dose curve; further: series mostly up to about 63 µM; nearly all actives have a fitted effect of over 30% in size). A digest of the protocol:
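GeneBLAzer PPARg UAS-bla HEK293H cells, 5 h post-plating, exposed to compounds 17 h at 37C. LiveBLAzer B/G FRET substrate added for 1 h at room temperature; beta-lactamase reporter read by fluorescence intensity.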

The nature of experiment [20]: qHTS assay for small molecule agonists of the antioxidant response element (ARE) signaling pathway (AID 743202; active means well fitted activation curve with a large enough effect in the signal ratio in the repeat runs, not every such curve was filed as active; the % refers to the signal ratio). A digest of the protocol: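 HepG2 ARE-bla cells; 16 h treatment at 37 C; FRET-based beta-lactamase fluorescence read after 2 h substrate incubation at room temperature.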

Results filed as inconclusive are left out. More than one record can exist for a structure, and the calls need not agree. Activity calls are given as the source filed them. Unless noted, the call rests on the fitted dose curve; in most records, active means well fitted curve in the direction sought with a large enough effect in the repeat runs; inconclusive means weak or mixed curves; inactive means no such curve, though single readings can be large; an effect the other way counts as inactive or inconclusive.

The record followed here is PubChem BioAssay (Tox21).

Chain of Aromatase (Homo sapiens) (P11511 whole entry, looked up): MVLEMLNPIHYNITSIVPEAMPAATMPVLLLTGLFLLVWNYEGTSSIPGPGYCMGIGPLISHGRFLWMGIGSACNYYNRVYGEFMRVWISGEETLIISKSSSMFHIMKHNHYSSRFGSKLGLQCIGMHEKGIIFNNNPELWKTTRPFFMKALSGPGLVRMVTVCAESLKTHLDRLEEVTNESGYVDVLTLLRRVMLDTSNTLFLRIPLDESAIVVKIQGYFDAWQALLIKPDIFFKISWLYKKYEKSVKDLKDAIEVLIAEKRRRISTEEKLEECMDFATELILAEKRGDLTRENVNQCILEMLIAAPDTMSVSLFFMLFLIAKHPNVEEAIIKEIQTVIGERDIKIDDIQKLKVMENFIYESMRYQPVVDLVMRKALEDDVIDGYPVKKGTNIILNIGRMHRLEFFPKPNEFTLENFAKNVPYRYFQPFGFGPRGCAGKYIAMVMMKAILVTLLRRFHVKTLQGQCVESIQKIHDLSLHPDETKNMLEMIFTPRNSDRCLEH
Chain of Peroxisome proliferator-activated receptor gamma (Homo sapiens) (P37231 whole entry, looked up): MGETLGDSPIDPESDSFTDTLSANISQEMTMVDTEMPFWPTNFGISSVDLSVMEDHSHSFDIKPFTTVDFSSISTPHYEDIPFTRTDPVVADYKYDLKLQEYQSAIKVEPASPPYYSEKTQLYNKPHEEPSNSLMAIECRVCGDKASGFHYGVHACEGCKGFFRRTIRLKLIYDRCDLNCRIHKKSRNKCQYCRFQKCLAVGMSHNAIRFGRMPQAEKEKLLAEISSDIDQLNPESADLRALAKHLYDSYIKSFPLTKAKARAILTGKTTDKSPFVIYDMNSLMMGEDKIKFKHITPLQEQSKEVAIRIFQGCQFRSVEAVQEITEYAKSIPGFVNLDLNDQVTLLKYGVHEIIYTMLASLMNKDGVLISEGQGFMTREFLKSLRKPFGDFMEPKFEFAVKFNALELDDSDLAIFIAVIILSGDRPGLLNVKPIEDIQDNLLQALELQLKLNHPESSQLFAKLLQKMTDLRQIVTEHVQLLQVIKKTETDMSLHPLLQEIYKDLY
Chain of Estrogen receptor (Homo sapiens) (P03372 whole entry, looked up): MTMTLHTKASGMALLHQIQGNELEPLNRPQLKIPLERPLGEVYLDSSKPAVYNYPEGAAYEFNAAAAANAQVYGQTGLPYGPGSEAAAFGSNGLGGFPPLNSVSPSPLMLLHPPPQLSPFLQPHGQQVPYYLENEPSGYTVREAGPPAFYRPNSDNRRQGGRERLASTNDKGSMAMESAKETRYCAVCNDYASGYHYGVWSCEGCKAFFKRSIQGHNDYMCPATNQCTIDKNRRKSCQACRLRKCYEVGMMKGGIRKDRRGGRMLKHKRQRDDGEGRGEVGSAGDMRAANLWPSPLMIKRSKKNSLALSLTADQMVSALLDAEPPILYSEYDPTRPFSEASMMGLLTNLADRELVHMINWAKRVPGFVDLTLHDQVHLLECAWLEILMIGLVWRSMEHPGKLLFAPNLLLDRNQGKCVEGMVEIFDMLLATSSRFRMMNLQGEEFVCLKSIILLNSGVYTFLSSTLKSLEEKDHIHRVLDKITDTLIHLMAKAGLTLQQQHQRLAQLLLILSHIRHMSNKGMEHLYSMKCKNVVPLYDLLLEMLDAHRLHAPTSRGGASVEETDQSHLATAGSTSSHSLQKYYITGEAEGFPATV
Chain of Aryl hydrocarbon receptor (Homo sapiens) (P35869 whole entry, looked up): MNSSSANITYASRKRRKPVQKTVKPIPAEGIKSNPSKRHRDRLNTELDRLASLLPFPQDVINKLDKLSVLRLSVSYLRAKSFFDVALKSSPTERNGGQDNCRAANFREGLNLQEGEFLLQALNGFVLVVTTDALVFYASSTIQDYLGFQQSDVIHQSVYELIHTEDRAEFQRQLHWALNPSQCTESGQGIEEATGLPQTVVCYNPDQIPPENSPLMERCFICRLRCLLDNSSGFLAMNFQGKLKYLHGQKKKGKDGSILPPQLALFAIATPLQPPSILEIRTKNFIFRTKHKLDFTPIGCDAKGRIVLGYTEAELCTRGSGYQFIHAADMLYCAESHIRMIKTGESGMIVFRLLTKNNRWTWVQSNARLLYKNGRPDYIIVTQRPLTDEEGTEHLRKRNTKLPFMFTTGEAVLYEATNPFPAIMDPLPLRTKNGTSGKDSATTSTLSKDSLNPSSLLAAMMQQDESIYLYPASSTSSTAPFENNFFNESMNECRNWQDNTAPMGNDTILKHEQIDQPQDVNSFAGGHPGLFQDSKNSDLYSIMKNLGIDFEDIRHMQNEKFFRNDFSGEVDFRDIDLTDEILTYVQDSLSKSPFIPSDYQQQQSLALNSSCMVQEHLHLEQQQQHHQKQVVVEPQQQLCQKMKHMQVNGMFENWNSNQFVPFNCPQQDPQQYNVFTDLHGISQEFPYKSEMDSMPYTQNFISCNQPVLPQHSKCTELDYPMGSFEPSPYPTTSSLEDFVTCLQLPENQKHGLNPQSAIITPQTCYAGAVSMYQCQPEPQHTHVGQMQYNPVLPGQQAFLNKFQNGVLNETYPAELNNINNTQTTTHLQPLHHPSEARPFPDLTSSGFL

Consider `CC(C(=O)O)c1ccc(-c2ccccc2)c(F)c1` (configuration not stated), for which the Potency entry in [1], in [2], in experiment [3], in [4], in experiment [6] and in experiment [8] was “inactive” each time. Moreover, the Potency entry in [9], in experiment [10], in experiment [11], in [12], in experiment [13] and in experiment [14] was “inactive” throughout. Further, the Potency entry in experiment [15] and in [16] was “inactive” each time. In addition, the compound was classed as inactive in experiment [5] and in experiment [17]. In addition, the Potency in experiment [7] was 4.52 µM (active) and inactive.

For `NCCCOCCOCCOCCCN`, the Potency entry in experiment [1], in experiment [2], in experiment [3], in experiment [4], in [6] and in [7] was “inactive” each time. For the same compound, the Potency result in [8], in experiment [9], in experiment [10], in [11], in [12] and in [13] was “inactive” throughout. The Potency result in experiment [18], in experiment [19], in experiment [14], in [15] and in experiment [16] was “inactive” throughout. The compound was classed as inactive in [5] and in experiment [17].

In the case of `CCCCCCCCCCCCCCCBr`, the Potency entry in experiment [1], in [2], in experiment [3], in experiment [4], in experiment [6] and in experiment [7] was “inactive” throughout. For the same compound, the Potency entry in experiment [8], in experiment [9], in [10], in experiment [11], in experiment [12] and in experiment [13] was “inactive” each time. For the same compound, the Potency entry in experiment [18], in [14], in experiment [20], in experiment [15] and in experiment [16] was “inactive” in each case. Also, the outcome in experiment [5] and in experiment [17] was inactive.

For `CCOC(=O)C1=C(C)NC(C)=C(C(=O)OC)C1c1cccc([N+](=O)[O-])c1` (configuration not stated), the Potency entry in experiment [1], in [2], in experiment [3], in experiment [4], in experiment [6] and in [8] was “inactive” in each case. Moreover, the Potency entry in experiment [9], in experiment [10], in experiment [11], in experiment [13], in experiment [18] and in experiment [20] was “inactive” in each case. Further, the Potency entry in experiment [15] and in [16] was “inactive” throughout. Moreover, the compound was called inactive in experiment [5] and in experiment [17].

With `Nc1cnn([C@@H]2O[C@H](CO)[C@@H](O)[C@H]2O)c(=O)n1`, the Potency result in experiment [1], in experiment [2], in [3], in experiment [6], in experiment [7] and in experiment [8] was “inactive” in each case. Besides, the Potency entry in [9], in experiment [10], in experiment [13], in [20], in [15] and in experiment [16] was “inactive” each time. Further, the outcome in experiment [5] and in experiment [17] was inactive.

For `CCCCC(CC)(CO)CO`, the Potency entry in [1], in [2], in experiment [3], in [9], in experiment [10] and in [11] was “inactive” throughout. For the same compound, the Potency entry in experiment [12], in [13], in experiment [18], in [14], in experiment [20] and in experiment [15] was “inactive” each time. In addition, in experiment [16], the Potency result is “inactive”. The compound was called inactive in experiment [5] and in [17].

In the case of `CCCCCCCCCCCCC(=O)O`, the Potency entry in experiment [1], in [2], in experiment [3], in experiment [6], in [8] and in [9] was “inactive” in each case. The Potency result in experiment [10], in experiment [11], in [13], in experiment [14] and in [15] was “inactive” throughout. Moreover, in experiment [5], the outcome was inactive.

In the case of `Cc1ccc(O)c([C@H](CCN(C(C)C)C(C)C)c2ccccc2)c1`, the results for the Potency in experiment [1] and in experiment [2] were 11.9 µM (active) and 26.6 µM (active), respectively. Moreover, the Potency result in experiment [3], in experiment [9], in experiment [10], in experiment [11], in experiment [12] and in experiment [13] was “inactive” in each case. For the same compound, the Potency result in [18], in experiment [19], in [14], in [15] and in experiment [16] was “inactive” in each case. Also, the compound was classed as inactive in [5] and in [17].

Regarding `COc1ccccc1OC(=O)Oc1ccccc1OC`, the Potency entry in experiment [1], in [2], in experiment [3], in [9], in experiment [10] and in [11] was “inactive” each time. For the same compound, the Potency entry in [12], in experiment [13], in experiment [18], in [14], in experiment [20] and in experiment [15] was “inactive” each time. Further, in experiment [16], the Potency entry was “inactive”. For the same compound, the outcome in experiment [5] and in experiment [17] was inactive.
